The supplement of paper PMC6555819

What was measured:
Experiment in all cases: PBM binding z-score (relative to random genomic background probes); higher = stronger binding; sequences stand for … in GC…GCGATTGACAGCGTAGAATGAAGG
[1] = tested on: FXR:RXRa (NR concentration 270 nM, RXRa partner concentration 90 nM)
Method in brief: (§1)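 Antibodies against each partner of ligand-free nuclear receptor dimers (one per run) detected binding on custom Agilent 4×180K protein-binding microarrays after 1 h incubation. The double-stranded probes had 34-nt variable regions carrying direct-repeat seeds, single-nucleotide variants, half-site ablations and random human genomic background sequences. Binding z-scores, from regression-normalized fluorescence, use the random background probes as reference.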

[2] = tested on: LXRa:RXRa (NR concentration 270 nM, RXRa partner concentration 90 nM)
Method in brief: as §1

[3] = tested on: LXRa homodimer (NR concentration 270 nM)
Method in brief: as §1

[4] = tested on: LXRb:RXRa (NR concentration 270 nM, RXRa partner concentration 90 nM)
Method in brief: as §1

[5] = tested on: LXRb homodimer (NR concentration 270 nM)
Method in brief: as §1

[6] = tested on: PPARa:RXRa (NR concentration 270 nM, RXRa partner concentration 90 nM)
Method in brief: as §1

[7] = tested on: PPARg:RXRa (NR concentration 180 nM, RXRa partner concentration 90 nM)
Method in brief: as §1

[8] = tested on: PPARg:RXRa 270nM:90nM, anti-RXR (NR concentration 270 nM, RXRa partner concentration 90 nM)
Method in brief: as §1

[9] = tested on: PPARg:RXRa 30nM:10nM, anti-RXR (NR concentration 30 nM, RXRa partner concentration 10 nM)
Method in brief: as §1

[10] = tested on: PPARg:RXRa 90nM:30nM, anti-RXR (NR concentration 90 nM, RXRa partner concentration 30 nM)
Method in brief: as §1

[11] = tested on: PPARg:RXRa DBDmut IVT, anti-RXR (DBD mutation: RXRa K156A/R161A, NR concentration 270 nM, RXRa partner concentration 90 nM)
Method in brief: as §1

[12] = tested on: PPARg:RXRa IVT, anti-PPARg (NR concentration 270 nM, RXRa partner concentration 90 nM)
Method in brief: as §1

[13] = tested on: PPARg DBDmut:RXRa IVT, anti-PPARg (DBD mutation: PPARg1 K132A/R137A, NR concentration 270 nM, RXRa partner concentration 90 nM)
Method in brief: as §1

[14] = tested on: PPARg DBDmut IVT, anti-PPARg (DBD mutation: PPARg1 K132A/R137A, NR concentration 270 nM)
Method in brief: as §1

[15] = tested on: PPARg homodimer (NR concentration 180 nM)
Method in brief: as §1

[16] = tested on: PXR:RXRa (NR concentration 270 nM, RXRa partner concentration 90 nM)
Method in brief: as §1

[17] = tested on: PXR homodimer (NR concentration 270 nM)
Method in brief: as §1

[18] = tested on: RARa:RXR (NR concentration 270 nM, RXRa partner concentration 90 nM)
Method in brief: as §1

[19] = tested on: RARa homodimer (NR concentration 270 nM)
Method in brief: as §1

[20] = tested on: RARb:RXRa (NR concentration 270 nM, RXRa partner concentration 90 nM)
Method in brief: as §1

Sequence | PBM binding z-score [1] | PBM binding z-score [2] | PBM binding z-score [3] | PBM binding z-score [4] | PBM binding z-score [5] | PBM binding z-score [6] | PBM binding z-score [7] | PBM binding z-score [8] | PBM binding z-score [9] | PBM binding z-score [10] | PBM binding z-score [11] | PBM binding z-score [12] | PBM binding z-score [13] | PBM binding z-score [14] | PBM binding z-score [15] | PBM binding z-score [16] | PBM binding z-score [17] | PBM binding z-score [18] | PBM binding z-score [19] | PBM binding z-score [20]
CGTCCAAGGTCAATGCTAGGTCAATGAAAGCATT | 6.8 | 5.82 | 3.63 | 4.64 | 1.53 | 5.09 | 4.43 | 4.97 | 1.54 | 3.64 | 2.82 | 4.3 | 0.467 | 0.337 | 5.41 | 5.09 | 1.55 | 5.61 | 1.61 | 5.25
CAAACTAGCTCACGAAAGGTCAAAGTCGAATGAC | 4.81 | 5.42 | 5.5 | 5.58 | 2.21 | 5.38 | 2.42 | 4.26 | 1.46 | 3.03 | 0.734 | 2.28 | 0.536 | 0.187 | 3.91 | 5.52 | 1.75 | 6.04 | 2.13 | 4.4
GGAACGAGGGCATTCGAGTTGATGGCATGGCGAT | 1.48 | 1.27 | -0.635 | -0.299 | -0.896 | 1.31 | 0.637 | 0.324 | -0.665 | -0.326 | 3 | 2.1 | -0.485 | -0.554 | -0.644 | 3.26 | 1.55 | 0.115 | -0.893 | 1.6
GCAGAGAGGTGAAACGCAGGTAACTCAGGGTGGC | 0.782 | 1.12 | -0.671 | 0.662 | -1.3 | 2.86 | 1.21 | 1.02 | -0.323 | -0.000796 | 2.17 | 1.97 | -0.463 | -1.39 | -0.0516 | 0.34 | -0.544 | 1.48 | -0.435 | 1.88
CGTCCAAGTTCAAGGTCAGTGAAAGAGACTCGAA | 4.93 | 4.22 | 1.93 | 3.18 | 0.857 | 4.02 | 2.06 | 2.5 | 0.198 | 1.24 | 0.857 | 1.87 | 0.331 | -0.271 | 4.01 | 4.56 | 3.81 | 3.81 | 2.09 | 4.49
GCAGACATGTGAAACGCAGGTAACTCAGGGTGGC | -0.536 | -0.654 | -0.866 | -0.864 | -1.11 | -0.505 | 0.622 | -0.625 | -0.725 | -0.59 | -0.934 | -0.641 | -0.654 | -1.35 | -1.78 | -0.925 | -0.866 | -0.472 | -0.769 | -0.383
TCTTGTAGATCATCAGGAGGTTAAGAAAGATCGA | 0.0818 | 1.07 | -0.0921 | 0.94 | -0.422 | 1.1 | -0.109 | 1.34 | 2.4 | 1.84 | 1.49 | 0.887 | 1.1 | -0.169 | -0.101 | 0.787 | -0.453 | 0.957 | -0.298 | 0.52
AGAACGAGGGCAATGAGTTGATAGTACGGGTGGC | 0.224 | 0.29 | -0.524 | -0.18 | -0.473 | 1.56 | 1.5 | 0.768 | 0.0705 | 0.415 | 3.34 | 2.4 | -0.466 | 0.0133 | 0.221 | 2 | 6.24 | 0.19 | -0.58 | 2.11
AGAACGAGGGCACTGAGTTGATAGCACGGGTGGC | 0.0718 | -0.082 | -0.301 | -0.236 | -0.887 | 1.52 | 1.5 | 1.04 | 0.0133 | 0.347 | 3.56 | 2.9 | 0.453 | 0.196 | 0.00559 | 1.21 | 4.15 | 0.453 | -0.261 | 2.09
CCTGCTGGGCCAAGGTCATTGATCAGTCAAAGCA | 3.6 | 3.06 | 0.626 | 2.99 | -0.84 | 3.64 | 1.23 | 2.56 | -0.0774 | 1.46 | 0.105 | 1.18 | -1.48 | -1.47 | 2.84 | 3.79 | 1.84 | 3.92 | -0.536 | 3.48
CGAACTAGGTCATTAACAGGACAGTGAATAGTAA | 3.27 | 2.59 | 0.8 | 1.88 | -0.0794 | 4.12 | 7.01 | 5.93 | 3.43 | 5.45 | 8.02 | 7.96 | 3.04 | 1.69 | 2.06 | 1.28 | 0.557 | 1.97 | 0.792 | 3.27
CCCCGGAGGACAACAGGAGGTCAGAGCTGCCAGA | 1.51 | 2.55 | 2.5 | 1.75 | -0.479 | 2.24 | 0.602 | 0.469 | -0.809 | -0.262 | -0.654 | 0.373 | -1.55 | -1.4 | 2.15 | 2.19 | 0.777 | 2.7 | 0.677 | 2.86
CCTGCTAGGGCAATGGTCAGCTAAAGCAGCTCGC | -0.321 | -0.261 | -0.651 | -0.809 | -1.23 | 0.614 | 1.75 | 3.28 | 0.695 | 2.57 | 1.55 | 1.76 | -1.07 | -1.49 | -0.322 | -0.655 | -0.95 | -0.343 | -1.1 | 1.15
CCAGACAGGTGAGAAGGTAACCCAGCCTCGATTA | 0.179 | 0.277 | -0.0873 | 0.148 | 0.023 | 0.739 | 0.689 | 0.473 | -0.12 | 0.118 | 1.18 | 0.79 | -0.0117 | -0.618 | 0.918 | -0.0868 | 0.187 | 0.417 | 0.439 | 0.682
GCTAGTTGGTCAGCAAAAGGTCACACACCGGTCG | 3.17 | 4.15 | 4.08 | 3.94 | 0.516 | 4.17 | 2.48 | 4.05 | 1.79 | 3.39 | 0.999 | 2.88 | -0.1 | -0.835 | 4.56 | 5.02 | 1.32 | 5.74 | 2.26 | 4.37
GCTATTAGTTGGAAGGGCAACCGAATGATTCTCG | -0.211 | -0.165 | 0.178 | -0.0403 | -0.253 | 0.0818 | 0.375 | 0.723 | -0.127 | 0.108 | -0.166 | -0.0839 | -0.592 | -0.456 | 0.324 | -0.247 | -0.0418 | -0.059 | 0.846 | 1.06
GCTGTTAGGTCAACTGATGGTCAGCTAAAGCTCG | 4.8 | 3.67 | 0.551 | 2.5 | 1.02 | 3.78 | 2 | 2.74 | 0.501 | 1.61 | 4.04 | 2.94 | 0.716 | 0.227 | 3.51 | 2.32 | -0.291 | 3.69 | 0.121 | 4.4
GGTTACGGGTCAAAGGTTATAGCATGAATAGAAT | 7.96 | 5.86 | 0.937 | 5.95 | 0.466 | 7.09 | 11.1 | 9.43 | 8.67 | 10.2 | 3.06 | 6.69 | 1.77 | 1.31 | 2.81 | 6.3 | 0.489 | 8.27 | 1.03 | 4.72
